Target: PUM1 PUF domain R4-GCG (Homo sapiens, UniProt Q14671 828-1176, N971G;H972C;Q975G)
Assay: yeast three-hybrid, YBZ-1, SC-Leu-His + 0.5 mM 3-AT, 4 days
Conditions: tags: N-Gal4 AD-HA kept; label: inside an RPR1-promoter hybrid RNA with tandem MS2 sites; ssRNA
In short: (§1)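 Sequencing with Illumina followed PCR amplification of the repeat regions from transformants grown four days on SC-Leu (input) or SC-Leu-His + 0.5 mM 3-AT (selection). The transformants were strain YBZ-1 with a LexA–MS2 coat fusion and a HIS3 reporter, carrying Pumilio-1 PUF domain libraries and matching RNA elements. The interaction score is the log change in variant frequency from input to selection, computed in log2 with a pseudocount of 1 for absent variants.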

Sequence | binding signal
GGCUAGAACUAGUGGAUCCCCCGGCGCCCGGCGGCUCGAGCCCGGGUAAGUGUACAUAGUCUGCAUGCCGCCGGGCGCCAUGCCUGCAGGUCGACUCUAGAAAACAUG | 1.07 log2 enrichment (interaction score)
GGCUAGAACUAGUGGAUCCCCCGGCGCCCGGCGGCUCGAGCCCGGGUAAGUGUAUAUAGUCUGCAUGCCGCCGGGCGCCAUGCCUGCAGGUCGACUCUAGAAAACAUG | 2.61 log2 enrichment (interaction score)
GGCUAGAACUAGUGGAUCCCCCGGCGCCCGGCGGCUCGAGCCCGGGUAAGUGUAAAUAGUCUGCAUGCCGCCGGGCGCCAUGCCUGCAGGUCGACUCUAGAAAACAUG | 2.71 log2 enrichment (interaction score)

Target: PUM1 PUF domain R5-AGR (Homo sapiens, UniProt Q14671 828-1176, C1007A;R1008G;Q1011R)
Assay: as above
Conditions: tags: N-Gal4 AD-HA kept; label: inside an RPR1-promoter hybrid RNA with tandem MS2 sites; ssRNA
In short: as §1

Sequence | binding signal
GGCUAGAACUAGUGGAUCCCCCGGCGCCCGGCGGCUCGAGCCCGGGUAAGUGUUAAUAGUCUGCAUGCCGCCGGGCGCCAUGCCUGCAGGUCGACUCUAGAAAACAUG | 0.84 log2 enrichment (interaction score)
GGCUAGAACUAGUGGAUCCCCCGGCGCCCGGCGGCUCGAGCCCGGGUAAGUGUCAAUAGUCUGCAUGCCGCCGGGCGCCAUGCCUGCAGGUCGACUCUAGAAAACAUG | 3.47 log2 enrichment (interaction score)
GGCUAGAACUAGUGGAUCCCCCGGCGCCCGGCGGCUCGAGCCCGGGUAAGUGUAAAUAGUCUGCAUGCCGCCGGGCGCCAUGCCUGCAGGUCGACUCUAGAAAACAUG | 0.53 log2 enrichment (interaction score)

Target: PUM1 PUF domain R3-FWG (Homo sapiens, UniProt Q14671 828-1176, C935F;R936W;Q939G)
Assay: as above
Conditions: tags: N-Gal4 AD-HA kept; label: inside an RPR1-promoter hybrid RNA with tandem MS2 sites; ssRNA
In short: as §1

Sequence | binding signal
GGCUAGAACUAGUGGAUCCCCCGGCGCCCGGCGGCUCGAGCCCGGGUAAGUGUAAUUAGUCUGCAUGCCGCCGGGCGCCAUGCCUGCAGGUCGACUCUAGAAAACAUG | 4.85 log2 enrichment (interaction score)
GGCUAGAACUAGUGGAUCCCCCGGCGCCCGGCGGCUCGAGCCCGGGUAAGUGUAAGUAGUCUGCAUGCCGCCGGGCGCCAUGCCUGCAGGUCGACUCUAGAAAACAUG | 7.02 log2 enrichment (interaction score)
GGCUAGAACUAGUGGAUCCCCCGGCGCCCGGCGGCUCGAGCCCGGGUAAGUGUAAAUAGUCUGCAUGCCGCCGGGCGCCAUGCCUGCAGGUCGACUCUAGAAAACAUG | 4.7 log2 enrichment (interaction score)

Source: article PMC8384837, “Expanding the binding specificity for RNA recognition by a PUF domain”
